Test results as given in PubChem BioAssay (EPA / NIEHS).
Active and inactive are the calls of the source. How the source made its calls: active means hit-call score of the fitted dose curve at least 0.9, where 1 is the maximum; inactive means score below 0.9.

Read-out: Interferon-gamma inducible Protein 10 (IP10), CXCL10 (gene 3627)
Test: BSK_BE3C_IP10: BioMAP Diversity Plus: BE3C Assay for Interferon-gamma inducible Protein 10 (IP10) Biomarker Activity (AID 2283034)
Conditions: primary human bronchial epithelial cells; actives raise or lower the signal
Procedure: BSK_BE3C is a cell-based, multiplexed-readout assay that uses bronchial epithelial cell, a human lung primary cell, with measurements taken at 24 hours after chemical dosing in a 96-well plate.BSK_BE3C_IP10 is an assay component measured in the BSK_BE3C assay. It measures IP-10 antibody related to regulation of gene expression using ELISA technology.Data from the assay component BSK_BE3C_IP10 was analyzed into 1 assay endpoint. This assay endpoint, BSK_BE3C_IP10, was analyzed with bidirectional fitting relative to DMSO as the negative control and baseline of activity. Using a type of binding reporter, gain or loss-of-signal activity can be used to understand changes in the signaling as they relate to the gene CXCL10. Furthermore, this assay endpoint can be referred to as a primary readout, because this assay has produced multiple assay endpoints where this one serves a signaling function. To generalize the intended target to other relatable targets, this assay endpoint is annotated to the cytokine intended target family, where the subfamily is chemotactic factor.
The levels of cell surface (or secreted, indicated by the prefix "s") biomarker endpoints were measured by ELISA. Overt cytotoxicity to cells in confluent adherent cultures (all systems other than the BT system) was assessed by measuring total protein levels using sulforhodamine B (SRB) staining in parallel cultures at the time of biomarker measurements, indicated as SRB endpoints. For proliferation assays for adherent cell types, individual cell types are cultured at sub-confluence and relative cell numbers quantified by SRB staining at time points optimized for each system (48 h: 3C and CASM3C systems; 72 h: BT and HDF3CGF systems; 96 h: SAg system). SRB was performed by staining cells with 0.1% SRB after fixation with 10% TCA and reading wells at 560 nm.Viability and proliferation of PBMC (T cells) was quantified by Alamar Blue reduction for the SAg and BT systems. For PBMC viability (referred to as PBMC Cytotoxicity within the assay endpoint names), cells were plated (75,000/well in a 96-well plate) and then chemical samples added for 1 h before addition of activators, SEB and TSST-1 (20 ng/mL final concentration each). Cells were incubated for 90 h. Then, Alamar Blue (20 uL/well) (Invitrogen, Cat DAL1100) was added for 6 h, and the plates were read with a fluorescence microplate reader at 546/580 nm (excitation/emission). For PBMC proliferation, cells were plated and activated as above but incubated for only 16 h prior to addition of Alamar Blue. Plates were read after 6 h.

SMILES	outcome	AC50
CCNc1nc(NC(C)(C)C)nc(SC)n1	inactive	
O=C(O)CCC(F)(C(F)(F)F)C(F)(F)F	inactive	
CCCCC(CC)CO[N+](=O)[O-] (stereo not given)	inactive	
CCN1CCC2(CC1)COc1cc3c(cc12)N(C(=O)c1ccc(-c2ccc(-c4nnc(C)o4)cc2C)cc1)CC3		14.4 µM (active)
O=Cc1cccc(Oc2ccccc2)c1	inactive	
CC(C)(c1ccccc1)c1ccc(O)c(C(C)(C)c2ccccc2)c1		12 µM (active)
CC(=O)C(Cl)C(=O)N(C)C (stereo not given)		20 µM (active)
O=S(=O)(c1ccc(Cl)cc1)c1ccc(Cl)cc1	inactive	
CCOP(=S)(OCC)Oc1nc(Cl)c(Cl)cc1Cl	inactive	
C(=NC1CCCCC1)=NC1CCCCC1		20 µM (active)
O=C(O)C(F)(F)C(F)(F)C(F)(F)C(F)(F)C(F)(F)C(F)(F)F	inactive	
COP(=S)(OC)Oc1cc(Cl)c(Cl)cc1Cl		19.1 µM (active)
CC(C)CCCCCCOC(=O)c1ccccc1C(=O)OCCCCCCC(C)C	inactive	
COC[C@H](C)N(C(=O)CCl)c1c(C)csc1C	inactive	
COC(=O)Cc1ccccc1	inactive	
Cc1ccccc1N	inactive	
Oc1c(I)cc(I)cc1I		4.41 µM (active)
CCCCCCCCc1ccc(O)cc1		31.9 µM (active)
CCOC(=O)/C=C(C)/C=C/C[C@@H](C)CCCC(C)C		20 µM (active)
CN(C)N=O	inactive	

SMILES	outcome	AC50
COP(=S)(OC)Oc1ccc(S(=O)(=O)N(C)C)cc1	inactive	
CC(C)c1ccc(CO)cc1	inactive	
C=CC(=O)OCCCCCC(C)C	inactive	
O=C(O)C(Cl)(Cl)Cl	inactive	
COC(=O)c1sccc1S(=O)(=O)NC(=O)Nc1nc(C)nc(OC)n1	inactive	
CC(C)(C)c1cc(O)ccc1O		26.9 µM (active)
ClC1(Cl)C2(Cl)C3(Cl)C4(Cl)C(Cl)(Cl)C5(Cl)C3(Cl)C1(Cl)C5(Cl)C24Cl (stereo not given)	inactive	
Oc1ccc(-c2ccccc2)cc1	inactive	
Nc1cccc2ccccc12		20 µM (active)
O=[N+]([O-])c1ccc2c3c(cccc13)CC2	inactive	
O=[N+]([O-])c1ccc(O)c([N+](=O)[O-])c1		29.8 µM (active)
CCC(C)(C)c1ccc(O)c(C(C)(C)CC)c1		19 µM (active)
CCOP(=S)(OCC)SCSP(=S)(OCC)OCC	inactive	
O=c1[nH]c(=O)[nH]c(=O)[nH]1	inactive	
O=C1C2(Cl)C3(Cl)C4(Cl)C(Cl)(Cl)C5(Cl)C3(Cl)C1(Cl)C5(Cl)C24Cl (stereo not given)		7.91 µM (active)
COP(=S)(OC)Oc1ccc(Sc2ccc(OP(=S)(OC)OC)cc2)cc1		18.2 µM (active)
COc1cc(OC)nc(NC(=O)NS(=O)(=O)c2ncccc2C(=O)N(C)C)n1	inactive	
CCC(=O)C(CC(C)N(C)C)(c1ccccc1)c1ccccc1 (stereo not given)	inactive	
Cn1sc(Cl)cc1=O	inactive	
CC1(C)Cc2cccc(O)c2O1	inactive	
